Results published in PubChem BioAssay AID720517 (National Center for Advancing Translational Sciences (NCATS), 2013).
Records with an inconclusive call do not appear. Where a call stands in place of a potency, no number is given. The source made the active and inactive calls. Calls come from the whole dose curve; as a rule, active = well fitted activation curve with a large enough effect; inconclusive = small, poorly fitted or top-dose-only effect; inactive = flat fitted curve, though single readings scatter.

Assay: qHTS for Inhibitors of Cell Surface uPA Generation: FP59 Counterscreen for Cherry-picked Compounds
Conditions: FP59 anthrax toxin cytotoxicity counterscreen, cells; series mostly up to 115 µM
Potency is the fitted concentration of half-maximal effect.

Structure (SMILES)	Potency
Cc1ccc(Cl)c(N/C=C/C(=O)c2ccccc2)c1	inactive
COc1ccc(C(=O)N[C@H](C(=O)NCc2cccs2)C(C)C)cc1	inactive
CC(/C=C1\SC(=S)N(CCCC(=O)Nc2ccc(C(=O)O)cc2)C1=O)=C\c1ccccc1	inactive
Clc1ccccc1N1CCN(c2ncnc3nc[nH]c23)CC1	inactive
COc1cc(/C=N/NC(=O)Cc2csc(C)n2)ccc1OCC(C)C	inactive
Cc1cc(NC(=O)COc2cccc([N+](=O)[O-])c2)no1	inactive
COc1ccc(C2=NS(=O)(=O)N(C)C(C(=O)NCc3ccccn3)=C2)cc1	inactive
O=C(COC(=O)/C=C/c1cccc(F)c1)Nc1ccccc1	inactive
COc1cccc(C(=O)NCc2ccc3[nH]c(C)cc3c2)c1	inactive
Cc1cc(N2C(=O)C(O)=C(C(=O)c3ccco3)C2c2ccc(Cl)cc2)no1 (centres undefined)	inactive
Cc1ccccc1S(=O)Cc1ccc(C(=O)N2CCN(C(=O)c3ccco3)CC2)o1 (centres undefined)	inactive
C=C(C(=O)O)C1CCC2(C)CCCC(C)(O)C2C1 (centres undefined)	inactive
Cc1ccc(NC(=O)C(C)S)cc1 (centres undefined)	inactive
O=C(O)c1ccccc1/C=N/NC(=S)NC1CCCCC1	inactive
O=C1C=C(NNC(=O)c2ccncc2)CC(c2ccccc2)C1 (centres undefined)	inactive
COc1ccccc1C(=O)NCCC(=O)NCC(c1ccc(F)cc1)N1CCOCC1 (centres undefined)	inactive
CCOC(=O)c1ccccc1N=Cc1c(O)c2ccccc2oc1=O	inactive
O=C(O)c1ccc(-c2ccc(/C=C3\NC(=O)N(Cc4ccc(Cl)cc4)C3=O)o2)cc1	inactive
Cc1nc(C(=O)N2CCC(n3nccc3NC(=O)Nc3ccccc3Cl)CC2)cs1	inactive
Cc1ccc(NC2CCCN(C(=O)Cc3nonc3C)C2)cc1C (centres undefined)	inactive
CCN(CC)CCNC(=O)/C(=C/c1cn(CC)c2ccccc12)NC(=O)c1cc(OC)c(OC)c(OC)c1	inactive
CS/C(=C\[N+](=O)[O-])Nc1ccccc1	inactive
C=CCNC(=S)NCC=C	inactive
CCC(NC(=S)NCc1ccc(F)cc1)c1ccccc1 (centres undefined)	inactive
O=C1C=CC(O)(c2cc(=O)c3c(O)cc(O)cc3o2)C=C1	14.7 µM (active)

Structure (SMILES)	Potency
COc1ccc(CCNC(=O)Cn2cccc2C(=O)c2ccccc2)c(OC)c1	inactive
Fc1ccc(CNc2ccccn2)cc1	inactive
CC1(C)CC(CCC(=O)NC(=S)Nc2ccccc2Cl)C(=O)O1 (centres undefined)	inactive
Cc1cnc(CNC(=O)CC2C(=O)NCCN2Cc2ccccc2C(F)(F)F)cn1 (centres undefined)	inactive
CN(CC(=O)NCCCn1ccnc1)S(=O)(=O)c1ccc(Cl)cc1	inactive
CC(C)(C)C(=O)NCCc1nc2ccccc2n1CC(=O)c1ccc(Cl)cc1	inactive
CCN(c1ccccc1)S(=O)(=O)c1ccc(NC(=O)c2ccco2)cc1	inactive
CC(C)NCC1CCc2cc(CO)c([N+](=O)[O-])cc2N1 (centres undefined)	inactive
O=C1[C@H]2[C@@H](c3ccc(F)cc3)N3C(=O)N(c4cccc(F)c4)C(=O)[C@@]3(Cc3ccc(Cl)cc3)[C@H]2C(=O)N1C1CCCCC1	inactive
Cc1ccc2nc(Nc3ccc(Cl)cc3)c3nncn3c2c1	inactive
COc1cc(NC(=S)NCCc2ccc(S(N)(=O)=O)cc2)c(OC)cc1Cl	inactive
Cc1ccc(C(=O)COc2cc(O)c3c(=O)cc(-c4ccccc4)oc3c2)cc1	inactive
Cc1ccc(N=C2SCCCN2C(=O)c2cccc(N3C(=O)CCC3=O)c2)cc1Cl	inactive
COc1cccc(NC(=S)NCc2ccc3c(c2)cc(C)n3C)c1	inactive
COc1cc(CN2CCNC(=O)C2CC(=O)NCCCC2CCCC2)cc(OC)c1 (centres undefined)	inactive
Cc1ccc(/C=N/NC(=O)c2ccc3nc[nH]c3c2)s1	inactive
C=CC(=O)N1C/C(=C/c2ccccc2)C(=O)/C(=C\c2ccccc2)C1	13.1 µM (active)
O=[N+]([O-])c1ccc(C[n+]2cccc(O)c2)cc1	inactive
COc1cc(OC)cc(C(=O)NC(C(=O)Nc2ccc3c(c2)CCC3)C(C)C)c1 (centres undefined)	inactive
CCn1c2ccccc2c2n[nH]c(=S)nc21	inactive
Cc1cc(C)n(-c2cc(C(=O)O)cc(C(=O)O)c2)n1	inactive
Cc1ccccc1C(=O)Nc1ccccc1N1CCCCC1	inactive
CCc1ccc(NCc2nc(-c3ccccc3)no2)cc1	inactive
Cc1ccccc1N1C(=O)C(Cc2ccc(F)cc2)S/C1=C(\C#N)C(N)=O (centres undefined)	inactive
CCOc1ccc(CCNC(=O)Cc2ccc(NC3=NC4CS(=O)(=O)CC4S3)cc2)cc1OCC (centres undefined)	inactive

Structure (SMILES)	Potency
CCN(CC)S(=O)(=O)c1ccc(C(=O)Nc2cccc(C)c2)cc1	inactive
COc1ccc(CCNC(=O)CSc2nc(N)c3c(C)c(C)oc3n2)cc1OC	inactive
CC1(NC(=O)CSc2nnc(-c3c[nH]c4ccccc34)n2C2CC2)CCS(=O)(=O)C1 (centres undefined)	inactive
CCc1ccc(S(=O)(=O)NCCc2cn3cccc(C)c3n2)s1	inactive
CCOCc1nnc(NC(=O)C2CCN(C(=O)C3CC(=O)N(c4ccc(C)cc4)C3)CC2)s1 (centres undefined)	inactive
NC(=O)c1ccc(NC(=O)CN2CCN(S(=O)(=O)c3ccc4ccccc4c3)CC2)cc1	inactive
COc1cccc(C(=O)Cn2c(NCCCO)nc3ccccc32)c1	inactive
CCn1c(SC(C)C(=O)NC2CCCC2)nc2cc(S(N)(=O)=O)ccc21 (centres undefined)	inactive
CC(=O)n1cc(/C=N/NC(=O)c2ccc([N+](=O)[O-])cc2)c2ccccc21	inactive
CC1CCCN(S(=O)(=O)c2cccc([N+](=O)[O-])c2)C1 (centres undefined)	inactive
COc1ccc(NC(=O)CC(C)CC(=O)NCc2ccccc2)c(OC)c1 (centres undefined)	inactive
CCN1CCN(Cc2ccc(NC(=O)c3cc(NC(=O)c4cncc(-c5cccs5)c4)cc(OC)c3)cc2C(F)(F)F)CC1	inactive
O=c1[nH]c2ccccc2cc1CN(CC1CCCO1)S(=O)(=O)c1ccccc1 (centres undefined)	inactive
C=CCN1C=C2C(=O)C(C)(OC(=O)c3cnc4ccccc4n3)C(=O)C=C2C=C1/C=C/COC (centres undefined)	inactive
CC(C)c1ccc(C2/C(=C(\O)c3ccc4c(c3)OCCO4)C(=O)C(=O)N2CCN2CCOCC2)cc1 (centres undefined)	inactive
CCOc1cc(/C=N/Nc2cc(C)nc3ccc(C)cc23)ccc1O	inactive
COc1cc(NS(=O)(=O)c2ccc(NC(=S)NC(=O)COc3ccccc3OC)cc2)nc(OC)n1	inactive
COc1ccc(CN2CCNC(=O)C2CC(=O)NCC2CCOCC2)cc1C (centres undefined)	inactive
Cc1ccc(-c2cc(C(=O)NCC3CCCO3)no2)cc1 (centres undefined)	inactive
Cc1cccc(N2C(=O)N3[C@H](c4ccc(F)cc4)[C@@H]4C(=O)N(C5CCCCC5)C(=O)[C@@H]4[C@]3(Cc3ccc(Cl)cc3)C2=O)c1	inactive
COc1ccc(CC(=O)Nc2nc(C)cs2)cc1OC	inactive
O=C(CCN1CCN(c2ccccc2F)CC1)Nc1ccc(F)cc1	inactive
COc1cc(NC(=O)CSc2nnc3ccc(-c4ccncc4)nn23)cc(OC)c1	inactive
COc1ccc(-n2ncc3c(=O)n(CC(=O)NC(C)C)cnc32)cc1	inactive
